Experimental data published in PubChem BioAssay.
Calls of active or inactive are those of the source. Unless noted, no rule for the calls is given here.

Legend:
[1] = HepG2 liver cancer cell viability effects, profiling panel, resazurin fluorescence, 24 h, PK04 Diversity Set (AID 1172); conditions: higher = more signal
[2] = basal S. cerevisiae growth modulation, no modifier, primary screen, OD600, strain BY4716, 24 h, basal condition (AID 1173); conditions: OD600, 24 h, higher = more signal, called active from +8 up or from −8 down
[3] = MM1S myeloma cell viability, profiling panel, resazurin fluorescence, basal, 24 h, PK04 Diversity Set (AID 1174); conditions: higher = more signal, called active from +8 up or from −8 down;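 also: MM1S multiple myeloma cell line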
[4] = molecular target: Dihydroorotate dehydrogenase (quinone), mitochondrial (Plasmodium falciparum (isolate 3D7)) (UniProt Q08210); test: PfDHODH enzyme inhibitors, primary screen, biochemical, C-terminal His tag, absorbance 600 nm (AID 1175); conditions: DCIP absorbance 600 nm, higher = more signal, called active from +8 up or from −8 down;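 also: recombinant parasite enzyme with a five histidine tag at its C terminus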
[5] = P. aeruginosa biofilm formation inhibitors, primary screen, strain PAO1, LB-PBS medium, absorbance 600 nm (AID 1176); conditions: P. aeruginosa PAO1 growth/biofilm, A600, 12 h; higher = more signal
[6] = S. cerevisiae RM11-1a growth modifiers, primary screen, strain RM11-1a, OD600, basal, 24 h (AID 1177); conditions: OD600, 24 h, higher = more signal, called active from +8 up or from −8 down;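 also: cultures grown under basal conditions with no added stressor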
[7] = E. coli acrAB mutant growth effects, primary screen, E. coli filamentation inducers, strain DRC39, OD650, 24 h (AID 1178); conditions: higher = more signal, called active from +8 up or from −8 down;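 also: growth measured as culture turbidity by optical density at 650 nm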
[8] = E. coli acrAB mutant growth effects, primary screen, E. coli filamentation inducers, strain DRC39, OD650, 48 h (AID 1179);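 also: screen aims at cell division blockers that make cells filament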; conditions: E. coli DRC39 delta-acrAB growth, higher = more signal, called active from +8 up or from −8 down
[9] = RPMI8226 myeloma cell viability, profiling panel, resazurin fluorescence, basal, 24 h, PK04 Diversity Set (AID 1180); conditions: higher = more signal;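 also: RPMI8826 multiple myeloma cell line at 5000 cells per well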
[10] = molecular target: E3 ubiquitin-protein ligase XIAP (Homo sapiens) (UniProt P98170); test: XIAP binders, primary screen, biophysical, small-molecule microarray, fluorescence 635 nm (AID 1181); conditions: small-molecule microarray binding, higher = more signal;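 also: score merges 667 nm emission and signal to noise over triplicate slides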
[11] = tested on: XIP peptide (Xip251-270) binding; test: small-molecule binders of XIP peptide, primary screen, biochemical, small-molecule microarray, fluorescence 635/667 nm, 0.1 µg/mL protein (AID 1182); conditions: fluorescent protein binding, 635 nm, higher = more signal, called active from +8 up or from −8 down
XIP peptide (Xip251-270) = test: small-molecule binders of XIP peptide, primary screen, biochemical, small-molecule microarray, fluorescence 635/667 nm, 0.5 µg/mL protein (AID 1183); conditions: small-molecule microarray binding, fluorescence 635 nm; higher = more signal
[12] = Plasmodium falciparum growth inhibition, primary screen, strain 3D7, DAPI fluorescence, 100 nL (AID 1184);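 also: parasites grown inside human red blood cells in medium with human serum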; conditions: P. falciparum 3D7 growth, 3 d, higher = more signal
[13] = molecular target: Homeobox protein Hox-A13 (Mus musculus) (UniProt Q62424); test: inhibitors of HoxA13-DNA binding, primary screen, biochemical, fluorescence polarization, labeled oligonucleotide (AID 1185); conditions: 15 min, higher = more signal, called active from +8 up or from −8 down
[14] = inhibitors of hydroxyurea-induced Chk1 phosphorylation, primary screen, imaging, HeLa, phospho-Chk1 antibody, percent positive cells (AID 1186); conditions: hydroxyurea-induced phospho-Chk1 immunofluorescence imaging, higher = more signal
[15] = inhibitors of hydroxyurea-induced Chk1 phosphorylation, primary screen, imaging, HeLa, phospho-Chk1 nuclear intensity (AID 1187); conditions: hydroxyurea-induced phospho-Chk1 immunofluorescence imaging, higher = more signal

Sequence of E3 ubiquitin-protein ligase XIAP (Homo sapiens) (P98170 whole entry, looked up): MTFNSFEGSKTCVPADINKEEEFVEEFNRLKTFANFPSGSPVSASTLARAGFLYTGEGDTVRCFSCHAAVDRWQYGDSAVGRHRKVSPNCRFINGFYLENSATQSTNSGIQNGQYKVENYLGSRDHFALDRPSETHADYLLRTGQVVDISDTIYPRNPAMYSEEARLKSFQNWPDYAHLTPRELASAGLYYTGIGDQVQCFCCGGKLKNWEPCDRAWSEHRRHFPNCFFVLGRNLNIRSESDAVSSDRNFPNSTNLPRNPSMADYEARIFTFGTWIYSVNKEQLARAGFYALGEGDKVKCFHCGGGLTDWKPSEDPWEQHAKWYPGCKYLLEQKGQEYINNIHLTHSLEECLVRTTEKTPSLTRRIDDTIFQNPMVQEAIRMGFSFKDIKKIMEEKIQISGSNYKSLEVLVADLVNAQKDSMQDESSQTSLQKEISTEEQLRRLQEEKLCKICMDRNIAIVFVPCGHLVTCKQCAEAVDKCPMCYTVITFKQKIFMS
Sequence of Homeobox protein Hox-A13 (Mus musculus) (Q62424 whole entry, looked up): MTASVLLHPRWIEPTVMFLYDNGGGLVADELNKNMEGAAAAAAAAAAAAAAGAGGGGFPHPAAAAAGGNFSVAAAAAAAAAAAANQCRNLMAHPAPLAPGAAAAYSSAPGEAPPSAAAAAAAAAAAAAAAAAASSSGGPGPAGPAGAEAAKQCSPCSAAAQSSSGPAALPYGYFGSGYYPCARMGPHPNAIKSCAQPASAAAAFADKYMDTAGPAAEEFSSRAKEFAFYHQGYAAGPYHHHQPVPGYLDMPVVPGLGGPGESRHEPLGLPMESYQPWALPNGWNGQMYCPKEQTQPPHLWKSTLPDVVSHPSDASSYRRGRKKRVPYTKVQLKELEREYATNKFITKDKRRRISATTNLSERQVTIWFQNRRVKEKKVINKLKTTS
Sequence of Dihydroorotate dehydrogenase (quinone), mitochondrial (Plasmodium falciparum (isolate 3D7)) (Q08210 whole entry, looked up): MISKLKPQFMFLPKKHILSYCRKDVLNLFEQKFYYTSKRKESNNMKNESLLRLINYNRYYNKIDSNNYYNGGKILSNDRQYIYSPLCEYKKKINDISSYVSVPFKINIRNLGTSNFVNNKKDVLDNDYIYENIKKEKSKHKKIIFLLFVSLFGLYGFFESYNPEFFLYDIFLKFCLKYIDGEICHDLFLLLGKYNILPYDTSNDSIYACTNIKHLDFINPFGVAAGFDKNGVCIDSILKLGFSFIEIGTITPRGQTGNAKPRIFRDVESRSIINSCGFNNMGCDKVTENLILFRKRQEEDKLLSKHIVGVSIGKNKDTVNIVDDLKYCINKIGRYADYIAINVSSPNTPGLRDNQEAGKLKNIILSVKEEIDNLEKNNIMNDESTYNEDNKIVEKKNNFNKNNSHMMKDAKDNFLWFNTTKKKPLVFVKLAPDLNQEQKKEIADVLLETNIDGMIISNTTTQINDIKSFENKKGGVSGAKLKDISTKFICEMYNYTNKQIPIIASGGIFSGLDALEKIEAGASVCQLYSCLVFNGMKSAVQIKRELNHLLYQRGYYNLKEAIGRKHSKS

SMILES	z-score [1]	z-score [2]	z-score [3]	composite z-score [4]	z-score [5]	z-score [6]	z-score [7]	z-score [8]	z-score [9]	composite z-score [10]	composite z-score [11]	composite z-score (XIP peptide (Xip251-270))	z-score [12]	z-score [13]	z-score [14]	z-score [15]
C#CCNC(=O)[C@H](Cc1ccccc1)NC(=O)[C@@H](N=[N+]=[N-])C(C)C	0.664	-1.19 (inactive)	0.633 (inactive)	-0.635 (inactive)	-0.24 (inactive)	-0.597 (inactive)	0.713 (inactive)	0.626 (inactive)	0.816	0.117	0.056 (inactive)	0.262	-0.765	-0.747 (inactive)	0.744 (inactive)	0.815 (inactive)
CN1C2C=C(CCCO)C(C3C(=O)N(C(N)=O)C(=O)C32)C1c1cccs1 (centres undefined)	-1	0.53 (inactive)	-0.135 (inactive)	0.837 (inactive)	-0.329 (inactive)	1.37 (inactive)	-0.967 (inactive)	-0.837 (inactive)	-0.69	3.82	0.0931 (inactive)	-0.301	-0.29	-8.5 (active)	-0.443 (inactive)	0.133 (inactive)
COc1ccc(CCNC(=O)[C@@]2(Sc3ccc(C)cc3)CC(=O)N(Cc3cc(C(F)(F)F)cc(C(F)(F)F)c3)[C@@H]2c2ccc(CO)cc2I)cc1	0.872	-3.6 (inactive)	-2.46 (inactive)	-0.988 (inactive)	0.723 (inactive)	-1.33 (inactive)	0.232 (inactive)	0.214 (inactive)	-1.61	-0.291	0.439 (inactive)	0.858	0.725	-2.57 (inactive)	0.261 (inactive)	0.688 (inactive)
CCOc1cc(C(O)C2C=CC3C(=O)N(C4CCCCC4)C(=O)C3N2Nc2ccc(OC)cc2)ccc1O (centres undefined)	0.182	0.0779 (inactive)	0.312 (inactive)	-0.665 (inactive)	0.698 (inactive)	0.0701 (inactive)	0.231 (inactive)	1.13 (inactive)	0.753	0.169	0.0699 (inactive)	0.486	-0.165	-3.99 (inactive)	-0.509 (inactive)	-0.813 (inactive)
CC(=O)NCCCC[C@@H]1NC(=O)[C@@H]2C[C@H](C(=O)O)[C@H](c3ccc(O)cc3)N2C1=O	-0.253	0.929 (inactive)	0.699 (inactive)	0.435 (inactive)	-0.819 (inactive)	0.88 (inactive)	0.0763 (inactive)	-0.301 (inactive)	0.517	-0.0796	3.54 (inactive)	-0.0306	0.174	-2.19 (inactive)	0.318 (inactive)	0.202 (inactive)
COCCCNC(=O)[C@@]1(Sc2ccc(C)cc2)CC(=O)N(Cc2cc(C(F)(F)F)cc(C(F)(F)F)c2)[C@@H]1c1ccc(CO)cc1	-0.092	-0.138 (inactive)	-0.538 (inactive)	-0.669 (inactive)	0.158 (inactive)	-0.219 (inactive)	0.0881 (inactive)	0.231 (inactive)	-0.368	-0.0571	0.451 (inactive)	0.634	-0.0611	-0.737 (inactive)	0.155 (inactive)	0.0411 (inactive)
C[C@@H]1ON(c2ccc(C(=O)OC(C)(C)C)cc2)[C@H](c2ccc(Br)cc2)[C@H]1C(=O)N1C(=O)OC[C@H]1Cc1ccccc1	0.318	0.0743 (inactive)	0.652 (inactive)	0.315 (inactive)	0.224 (inactive)	0.538 (inactive)	0.488 (inactive)	0.46 (inactive)	1.23	-0.16	0.36 (inactive)	0.321	-0.238	-0.654 (inactive)	-0.55 (inactive)	-0.237 (inactive)
[N-]=[N+]=Nc1ccccc1C[C@@]1(C(=O)O)N=C(c2ccc(OCCCO)cc2)O[C@@H]1c1ccccc1	1.06	-2.01 (inactive)	-0.161 (inactive)	0.624 (inactive)	0.342 (inactive)	-0.583 (inactive)	-0.26 (inactive)	-0.523 (inactive)	0.229	0.427	0.57 (inactive)	0.707	-0.188	-5.79 (inactive)	0.167 (inactive)	0.149 (inactive)
CN(C)CCCNC(=O)[C@@]1(c2ccc([N+](=O)[O-])cc2)CC(=O)N(CC23CC4CC(CC(C4)C2)C3)[C@@H]1c1ccc(CO)cc1	-6.19	-16.2 (active)	-8.92 (active)	0.687 (inactive)	0.472 (inactive)	-8.93 (active)	0.325 (inactive)	-2.4 (inactive)	-6.48	0.0896	1.13 (inactive)	0.843	-2.4	7.52 (inactive)	-0.451 (inactive)	-0.75 (inactive)
CC[C@H]1C2=C3C(CC[C@H]4C(OCc5ccc(F)cc5C(F)(F)F)OC[C@](C)([C@@H]34)N(C(=O)OC(C)(C)C)C2)C2COC(=O)OCC21 (some centres undefined)	-1.12	0.485 (inactive)	-1.46 (inactive)	0.0979 (inactive)	0.551 (inactive)	0.368 (inactive)	-0.678 (inactive)	-0.36 (inactive)	-0.556	0.131	3.17 (inactive)	0.393	-0.749	-3.54 (inactive)	1.23 (inactive)	0.722 (inactive)
CCCN1C(=O)[C@]2(Cc3ccccc3)N=C(c3ccc(OCCCO)cc3)O[C@@H]2c2ccccc21	0.734	-1.94 (inactive)	-0.753 (inactive)	-0.42 (inactive)	-0.0963 (inactive)	0.931 (inactive)	0.94 (inactive)	0.718 (inactive)	-1.13	0.108	-0.116 (inactive)	0.594	-2.26	-4.81 (inactive)	-0.143 (inactive)	0.231 (inactive)
COc1ccc(NN2C(C(O)c3ccccn3)C=CC3C(=O)N(C4CCCCC4)C(=O)C32)cc1 (centres undefined)	1.64	-0.774 (inactive)	0.583 (inactive)	1.25 (inactive)	0.574 (inactive)	0.219 (inactive)	-0.416 (inactive)	0.824 (inactive)	0.974	-0.308	-0.136 (inactive)	0.913	-0.408	-4.39 (inactive)	-0.773 (inactive)	-0.488 (inactive)
CN1C(=O)C2C=CC(C(O)c3c(F)cccc3Cl)N(Nc3ccccc3)C2C1=O (centres undefined)	-0.203	-1.03 (inactive)	-0.682 (inactive)	0.061 (inactive)	0.627 (inactive)	-0.284 (inactive)	-1.11 (inactive)	-0.618 (inactive)	-0.679	0.0651	-0.108 (inactive)	0.324	1.04	-3.42 (inactive)	0.563 (inactive)	0.463 (inactive)
CCOC(=O)C1=CC[C@@H](c2cc(Cl)ccc2Cl)N(S(=O)(=O)c2ccc(C)cc2)[C@H]1c1ccc(OC)cc1	0.292	2.05 (inactive)	-1.34 (inactive)	0.658 (inactive)	0.0767 (inactive)	2.28 (inactive)	-0.61 (inactive)	-1.03 (inactive)	-1.97	0.179	-0.244 (inactive)	-0.837	-1.41	-1.08 (inactive)	-0.256 (inactive)	-0.611 (inactive)
O=C1O[C@@H](c2ccccc2)[C@@H](c2ccccc2)N2[C@@H](c3ccc(O)cc3)[C@]3(C(=O)Nc4ccc(C#CCCO)cc43)[C@@H](C(=O)NC[C@H](O)c3ccccc3)[C@H]12	1.29	-0.169 (inactive)	0.214 (inactive)	0.129 (inactive)	-0.192 (inactive)	0.376 (inactive)	0.6 (inactive)	0.242 (inactive)	1.33	0.363	0.437 (inactive)	0.478	-0.656	-5 (inactive)	-0.101 (inactive)	-0.46 (inactive)
C=CCC(OC(C)=O)[C@@H]1[C@@H](N(Cc2ccc(-c3ccccc3)cc2)C(=O)c2cccc3ccccc23)c2cc(OCCCO)ccc2N1C(=O)Cc1ccc2ccccc2c1 (some centres undefined)	0.0989	-0.456 (inactive)	-0.144 (inactive)	0.0505 (inactive)	0.374 (inactive)	-0.611 (inactive)	0.326 (inactive)	-0.299 (inactive)	-0.187	0.18	-0.366 (inactive)	0.579	-0.171	-1.26 (inactive)	-0.8 (inactive)	-0.493 (inactive)
CN1C(=O)C2C=CC(C(O)Cc3ccccc3)N(N(c3ccccc3)c3ccccc3)C2C1=O (centres undefined)	-0.567	-0.519 (inactive)	-1.62 (inactive)	-0.443 (inactive)	0.543 (inactive)	0.303 (inactive)	-0.804 (inactive)	-0.233 (inactive)	-0.855	0.0918	-0.072 (inactive)	0.645	-0.077	-2.48 (inactive)	0.077 (inactive)	-0.0628 (inactive)
NCCCCCCNC(=O)[C@H]1C[C@H]2C(=O)N[C@@H](Cc3ccccc3)C(=O)N2[C@H]1c1ccc(O)cc1	0.614	-0.68 (inactive)	1.58 (inactive)	-1.32 (inactive)	0.118 (inactive)	-1.27 (inactive)	0.279 (inactive)	0.04 (inactive)	1.27	-0.0826	-0.342 (inactive)	0.623	0.171	-3.5 (inactive)	-0.174 (inactive)	0.592 (inactive)
CC(C)(C)OC(=O)CC[C@]1(C(=O)NCCN2CCOCC2)N=C(c2ccc(OCCCO)cc2)O[C@H]1c1ccccc1	-0.385	0.26 (inactive)	0.0457 (inactive)	-1.63 (inactive)	-0.347 (inactive)	0.574 (inactive)	-0.0656 (inactive)	-0.448 (inactive)	0.13	-0.031	0.471 (inactive)	0.598	0.207	-4.62 (inactive)	-0.103 (inactive)	0.201 (inactive)
